# Experimental data from PubChem BioAssay (NCATS).
# Inconclusive results are not listed. Values without a mark were called inactive. Active and inactive are the calls of the source. Calls follow the shape of the dose curve; as a rule, active = well fitted inhibition curve with a large enough effect; inconclusive = small, poorly fitted or top-dose-only effect; inactive = flat fitted curve, though single readings scatter.
# Test system: MCC-13
# Experiment: qHTS assay to identify novel small-molecules to repurpose for Merkel cell carcinoma treatment (AID 1296009); also: nearly all actives have a fitted effect of over 60% in size
# Details: MCC and control cell lines, CellTiter-Glo viability, 72 h; series mostly up to 46 µM; activity change, negative = cytotoxicity: at the top concentration
# In short: (§1)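 Viability readout: ATP luminescence (CellTiter-Glo) after 72 hr drug exposure at 37 degree celsius. Dose-response format was 8 points for NPC and 11 points for MIPE; data normalized to in-plate controls.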
# % is scaled to controls: 0 for no effect and ±100 for the full control effect; potency is read from the fitted curve at half-maximal effect.
row,Structure (SMILES),"activity change, negative = cytotoxicity"
1,NC(=O)n1c(O)c(C(=O)c2cccs2)c2cc(Cl)ccc21,-5.91%
2,CC(=C(CCOC(=O)C(C)C)SSC(CCOC(=O)C(C)C)=C(C)N(C=O)Cc1cnc(C)nc1N)N(C=O)Cc1cnc(C)nc1N,1.32%
3,CCO[C@@H]1O[C@H](C(COCc2ccccc2)OCc2ccccc2)[C@H](OCc2ccccc2)[C@H]1O (stereo partly drawn),-16.4%
4,C=C1c2cccc(O)c2C(O)=C2C(=O)[C@]3(O)C(O)=C(C(N)=O)C(=O)[C@@H](N(C)C)[C@@H]3[C@@H](O)[C@H]12,-0.76%
5,CN1CCN(C2=Nc3cc(F)ccc3Cc3ccccc32)CC1,-1.86%
6,CC(C)[N+](C)(C)CC(O)COc1cccc2ccccc12 (stereo not drawn),1.59%
7,O=[N+]([O-])c1ccc(/C=N\O)o1,10%
8,C[N+]1(CC2COC(c3ccccc3)(C3CCCCC3)O2)CCCCC1 (stereo not drawn),2.44%
9,CCN(CC)CCOc1ccccc1C(=O)CCc1ccccc1,-0.376%
10,CCCCN=C(N)N=C(N)N,-0.323%
11,Cc1cc2c(OCC(CNC(C)(C)C)OC(=O)c3ccccc3)cccc2[nH]1 (stereo not drawn),0.62%
12,c1ccc(CC2=NCCN2)cc1,-1.25%
13,CN1CCN(C2=Nc3ccccc3Sc3ccc(Cl)cc32)CC1,5.59%
14,CCCCc1cc2ccccc2c(OCCN(C)C)n1,-13.2%
15,Cc1ccc(O)c([C@H](CCN(C(C)C)C(C)C)c2ccccc2)c1,-13.9%
16,C#C[C@]1(O)CC[C@H]2[C@@H]3CCc4cc(OC)ccc4[C@H]3CC[C@@]21C,16.7%
17,O=C(CCN1CCN2CCCC2C1)N1c2ccccc2Sc2ccc(Cl)cc21 (stereo not drawn),-0.803% [at 16.1 µM]
18,CC(C)(Cc1c[nH]c2ccccc12)NCC(O)COc1ccccc1C#N (stereo not drawn),-4.4%
19,COc1cc(O)c(C(=O)c2ccccc2)cc1S(=O)(=O)O,9.06%
20,CCC(CC)(CC(=O)Nc1cccc(/C=C/c2nc(C3CCC3)cs2)c1)C(=O)O,3.81%
21,OC[C@H]1O[C@@H](Oc2ccc(O)cc2)[C@H](O)[C@@H](O)[C@@H]1O,13.8%
22,O=C(Nc1ccccc1)OCC(CN1CCCCC1)OC(=O)Nc1ccccc1 (stereo not drawn),-18.7%

# Test system: MCC-26
# Experiment: as above
# Details: MCC and control cell lines, CellTiter-Glo viability, 72 h; series mostly up to 46 µM; activity change, negative = cytotoxicity: at the top concentration
# In short: as §1
Structure (SMILES),"activity change, negative = cytotoxicity",Potency
CCc1oc2ccccc2c1C(=O)c1cc(Br)c(O)c(Br)c1,-18.8%,
C=C[C@H]1CN2CC[C@H]1C[C@H]2[C@H](O)c1ccnc2ccc(OC)cc12,-2.19%,
CC[C@H](c1ccc(O)cc1)[C@@H](CC)c1ccc(O)cc1,-3.79%,
CCCCC(CC)CN1CN(CC(CC)CCCC)CC(C)(N)C1 (stereo not drawn),-12%,
CO[C@H]1C=CO[C@@]2(C)Oc3c(C)c(O)c4c(O)c(c(/C=N/N5CCN(C)CC5)c(O)c4c3C2=O)NC(=O)/C(C)=C\C=C[C@H](C)[C@H](O)[C@@H](C)[C@@H](O)[C@@H](C)[C@H](OC(C)=O)[C@@H]1C,-17.4%,
Cc1cc(CC(=O)O)c(C)n1-c1ccc(Cl)cc1,8.15%,
O=C1[C@H](CC[C@H](O)c2ccc(F)cc2)[C@@H](c2ccc(O)cc2)N1c1ccc(F)cc1,3.73%,
C#C[C@]1(O)CC[C@H]2[C@@H]3[C@H](C)CC4=C(CCC(=O)C4)[C@H]3CC[C@@]21C,-2.7%,
CC(C)n1c(/C=C/[C@@H](O)C[C@@H](O)CC(=O)O)c(-c2ccc(F)cc2)c2ccccc21,,13.3 µM (active)
CC(=O)OCC1=C(C(=O)O)N2C(=O)[C@@H](NC(=O)CSc3ccncc3)[C@H]2SC1,2.12%,
NCCNC(=O)c1ccc(Cl)cn1,1.8%,
C[C@]12CCC(=O)C=C1C=C[C@@H]1[C@@H]2CC[C@@]2(C)[C@H]1CC[C@@]21CCC(=O)O1,-15%,
COc1ccc(CCN(C)CCCN2CCc3cc(OC)c(OC)cc3CC2=O)cc1OC,0.799%,
CC(=O)O[C@]1(C(C)=O)CC[C@H]2[C@@H]3C=C(Cl)C4=CC(=O)CC[C@]4(C)[C@H]3CC[C@@]21C,4.37%,
NC(=O)n1c(O)c(C(=O)c2cccs2)c2cc(Cl)ccc21,0.537%,
CC(=C(CCOC(=O)C(C)C)SSC(CCOC(=O)C(C)C)=C(C)N(C=O)Cc1cnc(C)nc1N)N(C=O)Cc1cnc(C)nc1N,16.6%,
CCO[C@@H]1O[C@H](C(COCc2ccccc2)OCc2ccccc2)[C@H](OCc2ccccc2)[C@H]1O (stereo partly drawn),-0.772%,
C=C1c2cccc(O)c2C(O)=C2C(=O)[C@]3(O)C(O)=C(C(N)=O)C(=O)[C@@H](N(C)C)[C@@H]3[C@@H](O)[C@H]12,-2.1%,

Structure (SMILES),"activity change, negative = cytotoxicity",Potency
CN1CCN(C2=Nc3cc(F)ccc3Cc3ccccc32)CC1,-13.1%,
CC(C)[N+](C)(C)CC(O)COc1cccc2ccccc12 (stereo not drawn),-12%,
O=[N+]([O-])c1ccc(/C=N\O)o1,7.72%,
C[N+]1(CC2COC(c3ccccc3)(C3CCCCC3)O2)CCCCC1 (stereo not drawn),4.2%,
CCN(CC)CCOc1ccccc1C(=O)CCc1ccccc1,-6.75%,
CCCCN=C(N)N=C(N)N,-1.47%,
Cc1cc2c(OCC(CNC(C)(C)C)OC(=O)c3ccccc3)cccc2[nH]1 (stereo not drawn),1.99%,
c1ccc(CC2=NCCN2)cc1,-0.435%,
CN1CCN(C2=Nc3ccccc3Sc3ccc(Cl)cc32)CC1,-10.6%,
CCCCc1cc2ccccc2c(OCCN(C)C)n1,-13.1%,
Cc1ccc(O)c([C@H](CCN(C(C)C)C(C)C)c2ccccc2)c1,-15%,
C#C[C@]1(O)CC[C@H]2[C@@H]3CCc4cc(OC)ccc4[C@H]3CC[C@@]21C,12.2%,
O=C(CCN1CCN2CCCC2C1)N1c2ccccc2Sc2ccc(Cl)cc21 (stereo not drawn),-9.08% [at 16.1 µM],
CC(C)(Cc1c[nH]c2ccccc12)NCC(O)COc1ccccc1C#N (stereo not drawn),-1.91%,
COc1cc(O)c(C(=O)c2ccccc2)cc1S(=O)(=O)O,-0.033%,
CCC(CC)(CC(=O)Nc1cccc(/C=C/c2nc(C3CCC3)cs2)c1)C(=O)O,-4.77%,
OC[C@H]1O[C@@H](Oc2ccc(O)cc2)[C@H](O)[C@@H](O)[C@@H]1O,0.573%,
O=C(Nc1ccccc1)OCC(CN1CCCCC1)OC(=O)Nc1ccccc1 (stereo not drawn),-6.86%,
